The supplement of paper PMC11732987, “Enantioselective OTUD7B fragment discovery through chemoproteomics screening and high-throughput optimisation” (Communications Chemistry, 2025)

Legend:
Assay in all cases: log2 ratio of Biotin-Ahx-Ub-VS probe labelling (fragment/DMSO); higher = less target engagement (more negative = stronger competition), active = hit call of the paper (q ≤ 0.05, log2 ratio ≤ -1)
Details in all cases: compound concentration: 200 uM; treatment time: 3 h
[1] = biological target: USP34 (UniProt Q70CQ2)
Outline: (§1)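 The table lists average log2 ratios of fragment over vehicle, from an unpaired t-test on global-median-normalised Spectronaut label-free quantities. Proteins with ≥2 unique peptides were used. Samples were HEK293T lysate (495 µg) treated in triplicate with fragment at 200 µM or vehicle for 3 h, then with Biotin-Ahx-Ub-VS (0.5 µM final) for 1 h, with labelled DUBs NeutrAvidin-enriched and run by diaPASEF LC-MS/MS.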

[2] = biological target: T1, USP36 (UniProt Q9P275)
T1 sequence (whole entry): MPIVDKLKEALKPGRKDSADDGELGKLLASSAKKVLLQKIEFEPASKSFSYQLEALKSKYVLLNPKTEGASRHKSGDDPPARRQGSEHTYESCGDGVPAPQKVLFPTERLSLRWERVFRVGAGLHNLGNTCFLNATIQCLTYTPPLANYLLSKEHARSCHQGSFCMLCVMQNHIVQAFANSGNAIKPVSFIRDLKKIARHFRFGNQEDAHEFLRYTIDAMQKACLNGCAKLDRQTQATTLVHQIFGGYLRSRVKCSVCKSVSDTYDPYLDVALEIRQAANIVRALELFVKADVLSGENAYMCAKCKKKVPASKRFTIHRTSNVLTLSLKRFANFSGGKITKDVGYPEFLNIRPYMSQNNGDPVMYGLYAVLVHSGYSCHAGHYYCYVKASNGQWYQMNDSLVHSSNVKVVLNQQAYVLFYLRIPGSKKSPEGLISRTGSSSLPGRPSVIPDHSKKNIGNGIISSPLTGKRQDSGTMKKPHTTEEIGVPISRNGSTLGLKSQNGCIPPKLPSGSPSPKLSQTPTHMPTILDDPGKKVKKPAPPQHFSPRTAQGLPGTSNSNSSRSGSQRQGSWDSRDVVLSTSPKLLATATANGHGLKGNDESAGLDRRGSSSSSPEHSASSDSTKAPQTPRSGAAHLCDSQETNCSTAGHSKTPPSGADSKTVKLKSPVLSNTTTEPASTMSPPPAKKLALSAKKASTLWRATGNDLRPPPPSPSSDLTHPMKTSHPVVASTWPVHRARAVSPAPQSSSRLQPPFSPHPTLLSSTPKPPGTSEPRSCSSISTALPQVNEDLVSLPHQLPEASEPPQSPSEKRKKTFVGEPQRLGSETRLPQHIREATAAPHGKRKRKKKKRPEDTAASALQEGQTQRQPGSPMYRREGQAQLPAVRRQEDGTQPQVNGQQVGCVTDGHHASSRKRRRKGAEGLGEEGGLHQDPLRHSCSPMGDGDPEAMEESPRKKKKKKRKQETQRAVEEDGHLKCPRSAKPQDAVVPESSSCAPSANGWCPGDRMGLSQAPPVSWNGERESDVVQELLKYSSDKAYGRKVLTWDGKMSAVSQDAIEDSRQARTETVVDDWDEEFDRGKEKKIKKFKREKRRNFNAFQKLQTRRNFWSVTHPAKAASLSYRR
Outline: as §1

[3] = biological target: T2, USP38 (UniProt Q8NB14)
T2 sequence (whole entry): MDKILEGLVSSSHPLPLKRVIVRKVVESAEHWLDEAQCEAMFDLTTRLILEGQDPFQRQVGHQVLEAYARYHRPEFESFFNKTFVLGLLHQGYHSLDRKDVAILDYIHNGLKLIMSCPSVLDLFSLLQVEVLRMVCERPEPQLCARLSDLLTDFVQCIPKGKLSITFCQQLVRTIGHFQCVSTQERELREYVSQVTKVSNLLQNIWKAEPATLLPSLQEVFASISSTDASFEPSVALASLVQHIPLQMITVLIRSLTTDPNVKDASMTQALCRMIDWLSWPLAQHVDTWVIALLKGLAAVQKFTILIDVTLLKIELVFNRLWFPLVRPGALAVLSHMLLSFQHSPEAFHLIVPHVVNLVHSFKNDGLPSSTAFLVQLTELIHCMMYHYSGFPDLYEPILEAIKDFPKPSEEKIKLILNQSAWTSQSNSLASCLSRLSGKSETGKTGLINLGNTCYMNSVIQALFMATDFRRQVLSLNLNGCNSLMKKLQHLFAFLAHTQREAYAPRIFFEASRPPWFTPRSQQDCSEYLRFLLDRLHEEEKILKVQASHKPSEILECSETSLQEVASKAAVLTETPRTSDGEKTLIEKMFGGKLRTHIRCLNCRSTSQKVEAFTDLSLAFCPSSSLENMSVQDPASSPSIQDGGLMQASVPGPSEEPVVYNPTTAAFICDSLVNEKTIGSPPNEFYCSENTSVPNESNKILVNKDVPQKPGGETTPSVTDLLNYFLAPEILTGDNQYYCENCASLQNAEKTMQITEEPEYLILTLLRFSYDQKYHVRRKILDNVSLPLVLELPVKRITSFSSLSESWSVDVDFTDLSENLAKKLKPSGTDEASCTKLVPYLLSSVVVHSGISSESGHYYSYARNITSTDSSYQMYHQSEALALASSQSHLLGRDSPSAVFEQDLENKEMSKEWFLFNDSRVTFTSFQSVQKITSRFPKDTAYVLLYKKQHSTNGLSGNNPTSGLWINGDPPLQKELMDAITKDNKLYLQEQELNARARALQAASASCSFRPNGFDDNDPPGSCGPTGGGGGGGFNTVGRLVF
Outline: as §1

[4] = biological target: T3, USP39 (UniProt Q53GS9)
T3 sequence (whole entry): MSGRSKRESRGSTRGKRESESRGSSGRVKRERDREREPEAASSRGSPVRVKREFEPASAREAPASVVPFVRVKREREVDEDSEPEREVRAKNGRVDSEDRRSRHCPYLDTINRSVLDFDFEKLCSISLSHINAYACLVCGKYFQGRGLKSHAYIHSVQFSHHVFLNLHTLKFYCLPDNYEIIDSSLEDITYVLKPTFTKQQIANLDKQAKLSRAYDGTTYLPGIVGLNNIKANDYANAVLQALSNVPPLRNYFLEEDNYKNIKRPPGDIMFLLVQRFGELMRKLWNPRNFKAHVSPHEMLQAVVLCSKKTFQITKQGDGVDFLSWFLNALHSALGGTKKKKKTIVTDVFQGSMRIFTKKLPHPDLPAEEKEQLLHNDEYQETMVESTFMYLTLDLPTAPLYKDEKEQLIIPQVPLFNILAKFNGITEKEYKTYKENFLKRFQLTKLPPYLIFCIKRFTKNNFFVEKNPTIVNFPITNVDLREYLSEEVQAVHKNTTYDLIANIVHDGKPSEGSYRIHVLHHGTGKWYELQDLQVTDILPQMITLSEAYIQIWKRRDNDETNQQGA
Outline: as §1

[5] = biological target: T4, USP4 (UniProt Q13107)
T4 sequence (whole entry): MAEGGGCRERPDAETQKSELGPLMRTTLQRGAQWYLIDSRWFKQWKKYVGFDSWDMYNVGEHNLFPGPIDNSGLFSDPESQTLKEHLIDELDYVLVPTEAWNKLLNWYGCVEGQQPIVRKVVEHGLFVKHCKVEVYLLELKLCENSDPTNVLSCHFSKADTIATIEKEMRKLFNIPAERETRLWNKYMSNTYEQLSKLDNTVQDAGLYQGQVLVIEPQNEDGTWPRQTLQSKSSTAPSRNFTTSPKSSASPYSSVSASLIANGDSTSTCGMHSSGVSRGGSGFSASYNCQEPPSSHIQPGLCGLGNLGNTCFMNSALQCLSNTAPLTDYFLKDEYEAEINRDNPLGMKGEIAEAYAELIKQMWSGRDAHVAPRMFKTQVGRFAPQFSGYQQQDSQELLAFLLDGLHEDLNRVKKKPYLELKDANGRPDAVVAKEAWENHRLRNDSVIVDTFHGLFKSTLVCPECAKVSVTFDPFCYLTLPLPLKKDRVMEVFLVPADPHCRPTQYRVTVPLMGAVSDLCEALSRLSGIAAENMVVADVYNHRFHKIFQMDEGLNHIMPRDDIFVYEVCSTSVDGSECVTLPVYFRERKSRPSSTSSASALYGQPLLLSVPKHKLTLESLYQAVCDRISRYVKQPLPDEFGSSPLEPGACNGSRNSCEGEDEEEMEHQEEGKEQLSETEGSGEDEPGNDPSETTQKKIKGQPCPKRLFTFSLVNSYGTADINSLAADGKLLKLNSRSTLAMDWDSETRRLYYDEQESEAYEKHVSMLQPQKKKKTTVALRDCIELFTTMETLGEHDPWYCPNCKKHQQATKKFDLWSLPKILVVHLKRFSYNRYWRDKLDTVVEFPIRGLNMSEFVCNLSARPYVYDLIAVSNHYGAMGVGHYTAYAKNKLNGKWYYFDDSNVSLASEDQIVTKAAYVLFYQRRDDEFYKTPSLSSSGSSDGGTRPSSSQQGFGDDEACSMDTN
Outline: as §1

Measured: log2 ratio of Biotin-Ahx-Ub-VS probe labelling

USP34, sequence (Q70CQ2 whole entry, the tested form may be a part): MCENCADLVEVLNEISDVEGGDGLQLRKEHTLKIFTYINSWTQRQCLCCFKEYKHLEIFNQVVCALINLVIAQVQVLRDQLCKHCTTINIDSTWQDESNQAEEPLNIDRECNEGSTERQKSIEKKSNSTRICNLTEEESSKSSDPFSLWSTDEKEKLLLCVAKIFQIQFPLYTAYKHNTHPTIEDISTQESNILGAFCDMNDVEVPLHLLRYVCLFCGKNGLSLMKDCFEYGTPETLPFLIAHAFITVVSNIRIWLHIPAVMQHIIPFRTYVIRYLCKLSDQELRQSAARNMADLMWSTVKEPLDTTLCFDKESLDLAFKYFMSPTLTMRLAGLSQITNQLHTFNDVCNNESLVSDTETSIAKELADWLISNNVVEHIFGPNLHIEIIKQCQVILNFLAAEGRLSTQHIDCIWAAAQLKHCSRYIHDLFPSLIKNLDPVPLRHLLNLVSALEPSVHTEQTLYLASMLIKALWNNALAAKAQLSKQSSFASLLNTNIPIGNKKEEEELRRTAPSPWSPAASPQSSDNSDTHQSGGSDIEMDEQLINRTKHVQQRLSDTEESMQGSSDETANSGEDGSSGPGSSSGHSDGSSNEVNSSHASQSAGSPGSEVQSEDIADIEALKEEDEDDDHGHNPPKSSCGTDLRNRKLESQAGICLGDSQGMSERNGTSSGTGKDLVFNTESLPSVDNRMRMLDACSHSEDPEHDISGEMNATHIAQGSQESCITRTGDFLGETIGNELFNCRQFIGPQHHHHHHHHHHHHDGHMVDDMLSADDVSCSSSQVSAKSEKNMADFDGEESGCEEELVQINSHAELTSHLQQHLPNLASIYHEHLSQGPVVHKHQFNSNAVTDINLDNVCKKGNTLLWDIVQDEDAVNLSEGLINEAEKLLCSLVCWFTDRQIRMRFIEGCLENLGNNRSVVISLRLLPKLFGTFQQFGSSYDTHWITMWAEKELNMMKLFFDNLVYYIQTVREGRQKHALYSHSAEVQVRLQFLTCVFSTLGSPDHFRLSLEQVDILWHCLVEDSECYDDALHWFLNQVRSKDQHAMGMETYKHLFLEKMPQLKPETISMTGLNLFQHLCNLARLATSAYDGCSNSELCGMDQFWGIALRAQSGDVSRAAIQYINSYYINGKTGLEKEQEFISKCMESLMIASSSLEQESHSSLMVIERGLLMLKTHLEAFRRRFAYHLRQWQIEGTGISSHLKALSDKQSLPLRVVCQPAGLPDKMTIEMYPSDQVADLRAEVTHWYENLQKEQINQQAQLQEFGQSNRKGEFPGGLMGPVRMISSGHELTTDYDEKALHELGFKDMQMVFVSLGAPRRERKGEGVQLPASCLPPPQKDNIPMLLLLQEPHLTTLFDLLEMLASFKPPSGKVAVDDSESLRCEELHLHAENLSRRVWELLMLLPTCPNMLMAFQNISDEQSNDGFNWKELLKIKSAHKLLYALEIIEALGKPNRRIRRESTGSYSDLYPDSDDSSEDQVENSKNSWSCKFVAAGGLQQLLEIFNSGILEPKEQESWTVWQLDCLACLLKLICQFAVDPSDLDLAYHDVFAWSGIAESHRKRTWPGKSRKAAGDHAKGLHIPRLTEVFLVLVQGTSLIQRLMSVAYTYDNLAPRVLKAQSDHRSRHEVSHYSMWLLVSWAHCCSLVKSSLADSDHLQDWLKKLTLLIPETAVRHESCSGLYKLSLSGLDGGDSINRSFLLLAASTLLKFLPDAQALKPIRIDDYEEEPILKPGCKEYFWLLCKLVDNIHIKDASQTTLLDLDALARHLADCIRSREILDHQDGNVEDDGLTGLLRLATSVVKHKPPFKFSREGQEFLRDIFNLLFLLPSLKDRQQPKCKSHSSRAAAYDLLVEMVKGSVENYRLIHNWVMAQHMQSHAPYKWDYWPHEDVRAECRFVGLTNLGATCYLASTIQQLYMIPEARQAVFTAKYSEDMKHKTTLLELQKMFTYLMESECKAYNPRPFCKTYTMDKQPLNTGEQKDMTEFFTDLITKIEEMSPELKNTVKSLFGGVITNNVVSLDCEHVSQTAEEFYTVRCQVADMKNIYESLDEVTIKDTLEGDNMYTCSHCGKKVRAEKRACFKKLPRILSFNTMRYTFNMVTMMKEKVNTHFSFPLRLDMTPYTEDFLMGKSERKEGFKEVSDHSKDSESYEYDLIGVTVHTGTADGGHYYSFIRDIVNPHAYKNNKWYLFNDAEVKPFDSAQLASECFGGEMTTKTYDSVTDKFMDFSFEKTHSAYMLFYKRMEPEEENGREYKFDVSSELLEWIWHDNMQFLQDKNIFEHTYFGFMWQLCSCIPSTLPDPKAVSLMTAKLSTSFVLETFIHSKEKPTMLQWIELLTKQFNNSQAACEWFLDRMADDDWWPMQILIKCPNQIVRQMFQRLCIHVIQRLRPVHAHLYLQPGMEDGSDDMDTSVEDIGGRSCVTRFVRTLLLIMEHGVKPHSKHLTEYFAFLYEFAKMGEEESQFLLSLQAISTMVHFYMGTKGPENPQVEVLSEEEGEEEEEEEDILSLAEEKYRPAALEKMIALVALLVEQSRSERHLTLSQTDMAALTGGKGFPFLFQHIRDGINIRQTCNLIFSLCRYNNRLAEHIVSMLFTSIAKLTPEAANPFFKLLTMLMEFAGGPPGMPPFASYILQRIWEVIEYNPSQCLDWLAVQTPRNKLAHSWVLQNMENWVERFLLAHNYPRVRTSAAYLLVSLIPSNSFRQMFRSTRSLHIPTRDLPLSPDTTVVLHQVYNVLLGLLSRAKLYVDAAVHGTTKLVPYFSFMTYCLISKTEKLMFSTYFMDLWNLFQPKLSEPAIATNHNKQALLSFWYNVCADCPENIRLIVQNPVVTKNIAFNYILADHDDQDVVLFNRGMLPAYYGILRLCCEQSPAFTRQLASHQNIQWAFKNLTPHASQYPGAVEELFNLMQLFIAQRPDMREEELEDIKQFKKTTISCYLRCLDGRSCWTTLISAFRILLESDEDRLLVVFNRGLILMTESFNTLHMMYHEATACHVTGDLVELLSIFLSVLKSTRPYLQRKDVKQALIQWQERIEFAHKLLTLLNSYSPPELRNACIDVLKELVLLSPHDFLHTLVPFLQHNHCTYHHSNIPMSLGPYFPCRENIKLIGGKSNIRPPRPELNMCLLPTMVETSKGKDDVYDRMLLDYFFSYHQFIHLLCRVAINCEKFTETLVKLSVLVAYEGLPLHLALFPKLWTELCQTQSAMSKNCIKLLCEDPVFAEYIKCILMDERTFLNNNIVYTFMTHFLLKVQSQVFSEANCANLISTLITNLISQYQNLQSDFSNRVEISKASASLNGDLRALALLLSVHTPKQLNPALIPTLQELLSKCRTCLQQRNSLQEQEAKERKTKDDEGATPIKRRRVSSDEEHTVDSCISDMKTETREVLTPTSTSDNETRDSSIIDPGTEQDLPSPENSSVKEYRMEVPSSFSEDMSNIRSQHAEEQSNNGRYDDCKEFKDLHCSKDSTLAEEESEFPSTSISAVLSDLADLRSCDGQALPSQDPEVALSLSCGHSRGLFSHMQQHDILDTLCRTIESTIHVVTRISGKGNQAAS

Cc1cccc(NC(=O)CCl)c1C
inactive: [1] -0.304 | [2] -0.363 | [3] -0.389 | [4] -0.513 | [5] -0.269
